From the supplement of paper PMC8387472
Structures can show the parent of a compound that is named as a salt. ± gives the standard deviation of the averaged measurements.

Experiments:
[1] = system: 6.0 (DMSO control at this site: 1-bp insertion 0.296, MH deletion 0.491, edited 0.076) ACGATTGGCCCCCACAAAGCGGACCAGCCAGCGTGCTAGGGAATAAGGCCAACTTGCACCC; assay: fraction of edited reads among all mapped reads; higher = more Cas9 editing; conditions: mESC; 2uM; 72 h treatment, harvest day 5
[2] = system: 6.0 (DMSO control at this site: 1-bp insertion 0.296, MH deletion 0.491, edited 0.076) ACGATTGGCCCCCACAAAGCGGACCAGCCAGCGTGCTAGGGAATAAGGCCAACTTGCACCC; assay: fraction of microhomology deletions among edited reads; higher = more MH deletions; conditions: mESC; 2uM; 72 h treatment, harvest day 5
[3] = system: 6.0 (DMSO control at this site: 1-bp insertion 0.296, MH deletion 0.491, edited 0.076) ACGATTGGCCCCCACAAAGCGGACCAGCCAGCGTGCTAGGGAATAAGGCCAACTTGCACCC; assay: fraction of 1-bp insertions among edited reads; higher = more 1-bp insertion outcomes; conditions: mESC; 2uM; 72 h treatment, harvest day 5
[4] = system: mESC LDLR-Dup GFP reporter (SpCas9 MH-deletion repair); assay: fraction of GFP+ cells relative to DMSO control (fold change); higher = more MH-deletion repair to in-frame LDLR (or more editing); conditions: 2 µM; 7 days post-transfection
[5] = system: 24.0 GACCACAGCCCCCAGCAGGGGAGGCCCCCAGCAGGGGAGGCCCACACCTGCCCCAGCACCT; assay: fraction of edited reads among all mapped reads; higher = more Cas9 editing; conditions: mESC; 2uM; 72 h treatment, harvest day 5
[6] = system: 24.0 GACCACAGCCCCCAGCAGGGGAGGCCCCCAGCAGGGGAGGCCCACACCTGCCCCAGCACCT; assay: fraction of microhomology deletions among edited reads; higher = more MH deletions; conditions: mESC; 2uM; 72 h treatment, harvest day 5
[7] = system: 24.0 GACCACAGCCCCCAGCAGGGGAGGCCCCCAGCAGGGGAGGCCCACACCTGCCCCAGCACCT; assay: fraction of 1-bp insertions among edited reads; higher = more 1-bp insertion outcomes; conditions: mESC; 2uM; 72 h treatment, harvest day 5

## COc1ccccc1-c1cc(Nc2cccc(CS(N)(=O)=O)c2)ncn1
[1]
  fraction of edited reads among all mapped reads: 0.0957
[2]
  fraction of microhomology deletions among edited reads: 0.494
[3]
  fraction of 1-bp insertions among edited reads: 0.281
[4]
  fraction of GFP+ cells: 1.17 ± 0.072

## S=c1nc[nH]c2nc[nH]c12 [6-Mercaptopurine (6-MP) Monohydrate]
[1]
  fraction of edited reads among all mapped reads: 0.0627
[2]
  fraction of microhomology deletions among edited reads: 0.429
[3]
  fraction of 1-bp insertions among edited reads: 0.326
[4]
  fraction of GFP+ cells: 1.21 ± 0.061

## N=C(NOCC(O)CN1CCCCC1)c1cccnc1 (stereo unspecified)
[4]
  fraction of GFP+ cells: 0.805 ± 0.12

## CCc1c2c(nc3ccc(OC(=O)N4CCC(N5CCCCC5)CC4)cc13)-c1cc3c(c(=O)n1C2)COC(=O)[C@]3(O)CC [Irinotecan HCl Trihydrate]
[1]
  fraction of edited reads among all mapped reads: 0.104
[2]
  fraction of microhomology deletions among edited reads: 0.571
[3]
  fraction of 1-bp insertions among edited reads: 0.249
[4]
  fraction of GFP+ cells: 0.463 ± 0.066

## CCN1CCN(CC(=O)Nc2ccc(-c3cccc4c(=O)cc(N5CCOCC5)oc34)c3sc4ccccc4c23)CC1
[1]
  fraction of edited reads among all mapped reads: 0.0396
[2]
  fraction of microhomology deletions among edited reads: 0.588
[3]
  fraction of 1-bp insertions among edited reads: 0.0821
[4]
  fraction of GFP+ cells: 1.08 ± 0.16

## Nc1nc2[nH]cc(CCc3ccc(C(=O)N[C@@H](CCC(=O)O)C(=O)O)cc3)c2c(=O)[nH]1 [Pemetrexed]
[1]
  fraction of edited reads among all mapped reads: 0.0705
[2]
  fraction of microhomology deletions among edited reads: 0.608
[3]
  fraction of 1-bp insertions among edited reads: 0.152
[4]
  fraction of GFP+ cells: 1.53 ± 0.08

## O=C(Nc1ccc(Cl)cc1)C1CCCN(C(=O)c2cccc(-c3ccco3)c2)C1 (stereo unspecified)
[4]
  fraction of GFP+ cells: 0.756 ± 0.13

## CC(C)(Oc1ccc(CCNC(=O)c2ccc(Cl)cc2)cc1)C(=O)O [Bezafibrate]
[4]
  fraction of GFP+ cells: 1.52 ± 0.58

## CN(CCOc1ccc(CC2SC(=O)NC2=O)cc1)c1ccccn1 (stereo unspecified) [Rosiglitazone]
[4]
  fraction of GFP+ cells: 1.48 ± 0.26

## Cc1cc(C)nc(SCC(=O)Nc2ncc(Cc3cccc4ccccc34)s2)n1
[5]
  fraction of edited reads among all mapped reads: 0.0587
[1]
  fraction of edited reads among all mapped reads: 0.13
[6]
  fraction of microhomology deletions among edited reads: 0.552
[2]
  fraction of microhomology deletions among edited reads: 0.498
[7]
  fraction of 1-bp insertions among edited reads: 0.105
[3]
  fraction of 1-bp insertions among edited reads: 0.295
[4]
  fraction of GFP+ cells: 1.15 ± 0.61

## CCCCOc1c(C(=O)c2c(F)cc(C)cc2F)c[nH]c2nncc1-2
[5]
  fraction of edited reads among all mapped reads: 0.0449
[1]
  fraction of edited reads among all mapped reads: 0.0886
[6]
  fraction of microhomology deletions among edited reads: 0.705
[2]
  fraction of microhomology deletions among edited reads: 0.523
[7]
  fraction of 1-bp insertions among edited reads: 0.0164
[3]
  fraction of 1-bp insertions among edited reads: 0.258
[4]
  fraction of GFP+ cells: 1.7 ± 0.11

## COc1cc(N2CCN(C)CC2)ccc1Nc1nccc(-c2cn(C)c3cnccc23)n1
[4]
  fraction of GFP+ cells: 0.577 ± 0.5

## O=c1cc(N2CCOCC2)oc2c(-c3ccc4c(c3)OCCO4)csc12
[1]
  fraction of edited reads among all mapped reads: 0.0488
[2]
  fraction of microhomology deletions among edited reads: 0.568
[3]
  fraction of 1-bp insertions among edited reads: 0.201
[4]
  fraction of GFP+ cells: 0.48 ± 0.029

## CC(=O)O/N=C1\C(=O)N(Cc2cc(Cl)ccc2Cl)c2ccc(Cl)cc21
[5]
  fraction of edited reads among all mapped reads: 0.0521
[1]
  fraction of edited reads among all mapped reads: 0.0813
[6]
  fraction of microhomology deletions among edited reads: 0.696
[2]
  fraction of microhomology deletions among edited reads: 0.51
[7]
  fraction of 1-bp insertions among edited reads: 0.0444
[3]
  fraction of 1-bp insertions among edited reads: 0.256
[4]
  fraction of GFP+ cells: 1.21 ± 0.075

## N#Cc1cnc(Nc2cc(NC[C@H]3CNCCO3)c(C(F)(F)F)cn2)cn1
[4]
  fraction of GFP+ cells: 1.18 ± 0.1

## Nc1ncnc2c1c(-c1cnc3[nH]ccc3c1)nn2C1CCCC1
[1]
  fraction of edited reads among all mapped reads: 0.0596
[2]
  fraction of microhomology deletions among edited reads: 0.403
[3]
  fraction of 1-bp insertions among edited reads: 0.412
[4]
  fraction of GFP+ cells: 0.289 ± 0.034

## O=C(Nc1ccncc1)c1cc([N+](=O)[O-])ccc1Cl
[4]
  fraction of GFP+ cells: 1.74 ± 0.44

## CCn1c(=O)c(-c2ccc(Cl)cc2Cl)cc2cnc(Nc3ccc(N4CCNCC4)c(F)c3)nc21
[1]
  fraction of edited reads among all mapped reads: 0.0726
[2]
  fraction of microhomology deletions among edited reads: 0.477
[3]
  fraction of 1-bp insertions among edited reads: 0.288
[4]
  fraction of GFP+ cells: 0.433 ± 0.12

## CO[C@H]1/C=C/O[C@@]2(C)Oc3c(C)c(O)c4c(O)c(c(/C=N/N5CCN(C6CCCC6)CC5)c(O)c4c3C2=O)NC(=O)/C(C)=C\C=C\[C@H](C)[C@H](O)[C@@H](C)[C@@H](O)[C@@H](C)[C@H](OC(C)=O)[C@@H]1C [Rifapentine]
[1]
  fraction of edited reads among all mapped reads: 0.14
[2]
  fraction of microhomology deletions among edited reads: 0.538
[3]
  fraction of 1-bp insertions among edited reads: 0.258
[4]
  fraction of GFP+ cells: 3.03 ± 0.37

## O=c1c(-c2ccc(O)cc2)coc2cc(O)cc(O)c12 [Genistein]
[1]
  fraction of edited reads among all mapped reads: 0.113
[2]
  fraction of microhomology deletions among edited reads: 0.529
[3]
  fraction of 1-bp insertions among edited reads: 0.253
[4]
  fraction of GFP+ cells: 1.07 ± 0.17

## O=C1Cc2c([nH]c3ccc(Br)cc23)-c2ccccc2N1 [Kenpaullone]
[1]
  fraction of edited reads among all mapped reads: 0.165
[2]
  fraction of microhomology deletions among edited reads: 0.526
[3]
  fraction of 1-bp insertions among edited reads: 0.274
[4]
  fraction of GFP+ cells: 1.53 ± 0.057

## CNc1ccc([N+](=O)[O-])c(Nc2ccc3[nH]ncc3c2)n1
[1]
  fraction of edited reads among all mapped reads: 0.1
[2]
  fraction of microhomology deletions among edited reads: 0.551
[3]
  fraction of 1-bp insertions among edited reads: 0.269
[4]
  fraction of GFP+ cells: 2.16 ± 0.36

## O=C(NCCN1CCOCC1)Nc1ccc(C(=O)/C=C/c2cccc(N3CCOCC3)n2)cc1
[4]
  fraction of GFP+ cells: 1.18 ± 0.16

## Cc1cc([N+](=O)[O-])ccc1NS(=O)(=O)c1cc(Cl)ccc1Cl
[4]
  fraction of GFP+ cells: 1.64 ± 0.13

## O=C(c1cccc(Cl)c1F)N1CCN(Cc2cccc(Nc3nccs3)n2)CC1
[1]
  fraction of edited reads among all mapped reads: 0.0584
[2]
  fraction of microhomology deletions among edited reads: 0.559
[3]
  fraction of 1-bp insertions among edited reads: 0.193
[4]
  fraction of GFP+ cells: 1.25 ± 0.38

## CC(C)(C#N)c1ccc(N2C(=O)OCc3cnc4ccc(-c5cnc6ccccc6c5)cc4c32)cc1
[1]
  fraction of edited reads among all mapped reads: 0.0904
[2]
  fraction of microhomology deletions among edited reads: 0.53
[3]
  fraction of 1-bp insertions among edited reads: 0.267
[4]
  fraction of GFP+ cells: 1.01 ± 0.45
